Source: ChEMBL document CHEMBL3433997, “St. Jude Leishmania screening dataset” (2016)

Assays:
Assay type in all cases: functional
[1] = molecular target: Solute carrier family 2, facilitated glucose transporter member 1 (Homo sapiens) (UniProt P11166); assay: ST_JUDE_LEISH: Cytotoxicity at 2uM final concentration against transgenic Leishmania Mexicana promastigotes LmGLUT1 that are glucose transport deficient and complemented with the human glucose transporter GLUT1. Activity is measured by DNA content using SYBR green in vitro
Sequence of Solute carrier family 2, facilitated glucose transporter member 1 (Homo sapiens) (P11166 whole entry): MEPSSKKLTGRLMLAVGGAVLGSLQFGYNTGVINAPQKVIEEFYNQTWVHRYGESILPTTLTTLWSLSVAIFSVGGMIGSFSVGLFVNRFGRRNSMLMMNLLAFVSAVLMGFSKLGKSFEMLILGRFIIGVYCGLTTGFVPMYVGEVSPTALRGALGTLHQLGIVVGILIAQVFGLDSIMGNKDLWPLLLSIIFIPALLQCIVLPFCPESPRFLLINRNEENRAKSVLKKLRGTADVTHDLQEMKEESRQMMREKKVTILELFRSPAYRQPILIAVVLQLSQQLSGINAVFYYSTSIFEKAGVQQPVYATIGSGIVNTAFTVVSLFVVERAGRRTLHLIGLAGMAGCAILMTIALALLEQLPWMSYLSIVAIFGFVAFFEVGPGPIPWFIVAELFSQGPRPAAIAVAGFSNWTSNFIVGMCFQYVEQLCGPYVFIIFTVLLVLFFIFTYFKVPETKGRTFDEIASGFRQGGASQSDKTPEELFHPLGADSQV

[2] = molecular target: Hexose transporter 1 (Plasmodium falciparum) (UniProt O97467); assay: ST_JUDE_LEISH: Cytotoxicity at 2uM final concentration against transgenic Leishmania Mexicana promastigotes LmPfHT that are glucose transport deficient and complemented with the Plasmodium falciparum hexose transporter. Activity is measured by DNA content using SYBR green in vitro
[3] = molecular target: Glucose transporter (Leishmania mexicana) (UniProt O61059); assay: ST_JUDE_LEISH: Cytotoxicity at 2uM final concentration against transgenic Leishmania Mexicana promastigotes LmGT2 that are glucose transport deficient and complemented with the L. Mexicana glucose transporter 2. Activity is measured by DNA content using SYBR green in vitro

Structure (SMILES)	inhibition [1] [%]	inhibition [2] [%]	inhibition [3] [%]
COc1cc(NC(=O)/C=C/c2cccc3cc[nH]c23)ccc1OCCN(C(C)C)C(C)C	2.46	1.55	-2.66
COc1ccc(CNc2nc(NCc3ccccc3)c3cc(OC)c(OC)cc3n2)cc1OC	4.35	5.92	0.89
CN1CCN(CCCN(Cc2ccc(-c3cccc(CNCc4ccc5c(c4)OCO5)c3)cc2)C(=O)NCCc2ccccc2)CC1	5.4	2.67	3.58
Cc1nc(N)nc(N)c1OCc1cccc2ccccc12	0.2	1.33	-1.23
N#Cc1c(N)n(CCc2ccc(F)cc2)c2nc3ccccc3nc12	1.05	1.58	-0.08
Cc1cccc(Cl)c1S(=O)(=O)Nc1cccc(CCN2CCC(N3CCCCC3)CC2)c1	-0.03	-0.24	-2.34
COCc1cccc(-c2cc(-c3ccc(S(C)(=O)=O)cc3)cnc2N)c1	-0.03	-0.46	-5.63
Cc1cc(-c2ccc(Cl)cc2)c2c(N)c(C(=O)Nc3ccc(F)cc3)sc2n1	0.19	-2.52	0.35
Cn1c(Cc2ccccc2)nnc1Sc1ccc(C#N)c([N+](=O)[O-])c1	3.85	1.84	-3.07
CC(C)CCN(Cc1cncn1Cc1cccc(C(F)(F)F)c1)C(=O)c1cncc(-c2ccccc2)c1	3.6	4.72	1.28
Cc1ccc(NC(=O)c2cccc(N3CCN(c4ccncc4)CC3)c2)cc1F	10.8	9.25	15.6
CCCc1c(C(=O)Nc2ccc3c(c2)CCN(C2CCC2)CC3)cnn1-c1ccc(Cl)cc1	5.65	4.4	2.6
CCCC(=O)NC(c1ccc(C)cc1)c1ccc2cccnc2c1O (stereo not given)	3.47	4.55	-1.36
COc1ccc(NC(=O)Nc2ccc(-c3cccc(-c4nc5ccccc5[nH]4)c3)cc2)cc1	3	3.12	2.89
O=C(/C=C/c1ccc(Cl)c(Cl)c1)NCCCCCN1CCCN(C(=O)Nc2cccc(F)c2)CC1	0.1	0.29	3.86
O=C(Nc1cccc(OC2CCN(Cc3ccccc3)CC2)c1)c1ccc([N+](=O)[O-])cc1	4.89	4.94	4.55
O=C(Nc1cccc(F)c1)N1CCC(CN2CCOC(c3ccccc3)(c3ccccc3)C2)CC1	3.49	4.01	5
COc1cc2nc(N3CCC(CNC(=O)c4ccc(-c5ccc(C(=O)N(C)C)cc5)cc4)CC3)nc(N)c2cc1OC	1.96	0.11	1.75

Structure (SMILES)	inhibition [1] [%]	inhibition [2] [%]	inhibition [3] [%]
c1cn(CCCNc2ncc(-c3ccsc3)c(-c3nccs3)n2)cn1	11	10.1	9.4
O=C(CCNc1ccnc(NCC2CCCCC2)n1)Nc1ccccc1	7.25	5.25	3.46
Cc1c(Cc2ccccc2Cl)cnc2nc(N)nc(N)c12	18.9	37.5	24.1
O=C(Nc1cccc(-c2ccc(-c3nc4cc(C(F)(F)F)ccc4[nH]3)cc2)c1)c1ccncc1	6.22	0.73	5.09
COC(=O)c1cccc(CNCc2cccc(-c3csc(-c4nc5ccccc5[nH]4)c3)c2)c1	9.3	8.51	6.38
O=C(/C=C/c1ccc(Cl)c(Cl)c1)N1CCC(CCN2CCC(c3c[nH]c4ccccc34)CC2)CC1	-0.41	0.94	0.41
O=C(Nc1cccc(-c2nn3ccccc3c2-c2ccnc(Nc3cccc(-c4cnco4)c3)n2)c1)C1CCCCC1	1.06	3.39	-0.16
C=C[C@H]1CN(CCCCCCC)CC[C@H]1CCNc1ccnc2ccc(OC)cc12	-2.18	3.68	-1.48
Cc1nnsc1C(=O)Nc1cccc(-c2cccc(-c3nc4cc(C(F)(F)F)ccc4[nH]3)c2)c1	6.42	6.2	6.93
COc1ccc(C(C(=O)NC2CCN(C[C@H](O)c3ccnc4ccc(OC)cc34)CC2)N2CCN(c3ccc(F)cc3)CC2)cc1 (stereo not given in full)	1.52	1.23	1.93
O=C(/C=C/c1ccc(Cl)c(Cl)c1)NCCCCCN1CCCN(C(=O)Nc2ccc(Cl)c(Cl)c2)CC1	-0.96	-0.4	-0.85
CC(=O)Nc1cccc(C(=O)Nc2cccc(-c3csc(-c4nc5ccccc5[nH]4)c3)c2)c1	4.93	2.83	3.14
COc1ccccc1-c1nc2c(ccc3nc(N)nc(N)c32)[nH]1	49.5	58.8	4.58
O=C(C=Cc1ccc(Cl)c(Cl)c1)NCCCCCN1CCC(CCNC(=O)c2cccc3ccccc23)CC1	4.11	2.98	2.03
COc1cccc(NC(=O)c2nc(N3CCN(c4ccncc4)CC3)ccc2Cl)c1	-1.23	1.65	0.29
Cc1[nH]c(C)c(-c2ccc(OCc3ccc(OC(F)(F)F)cc3)nc2)c(=O)c1Cl	13.3	15.2	11.2
CC(=O)c1c(CC(=O)O)c2ccccc2n1O	2.28	4.52	3.07
